Assay outcomes as filed in PubChem.
The list is not random: actives were taken first. Their share in the collection is about 2.8%.
WRN helicase inh-1: WRN helicase (human) inhibition. 360,000 tested, 0.46% active. Q14191. AID 651768. Potency, µM (doses to about 114 µM), without a hit: at the highest dose activity change, negative = inhibition, usual class: inhibitors. WRN helicase unwinding, fluorescent forked duplex, kinetic; further: potency means the concentration at half of the fitted maximal effect; on the % scale 0 is the no-effect control and ±100 the full control effect; nearly all actives have a fitted effect of over 55% in size
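Kinetic red-fluorescence monitoring (525/598 nm) tracks WRN helicase activity after 100 nM fluorophore-quencher forked duplex and 2 mM ATP are added to 20 nM enzyme pretreated 15 min at room temperature with compound.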
Pol iota inh: inhibitors of human DNA polymerase iota; Pol iota fluorescent replication assay, 10 min; Potency, µM (highest dose often 115 µM), for inactives: top-dose activity, negative = inhibition, usual class: inhibitors; 390,000 tested, 1% active; further: potency means the concentration at half of the fitted maximal effect
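Pol iota at 10 nM preincubated 15 min with compounds at room temperature; reaction started with fluorescent substrate, 50 nM final. Fluorescence read kinetically at 0 and 10 min; buffer-only wells as negative control.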
Pol eta inh: DNA polymerase eta (human) inhibition | Q9Y253 | recombinant Pol eta, fluorescent DNA replication assay | Potency, µM (highest dose often 114 µM), without a hit: at the highest dose activity change, negative = inhibition, hits mostly inhibitors | 390,000 tested, 1.2% active; further: potency means the concentration at half of the fitted maximal effect; on the % scale 0 is the no-effect control and ±100 the full control effect
Target sequence (Q9Y253 whole entry, looked up): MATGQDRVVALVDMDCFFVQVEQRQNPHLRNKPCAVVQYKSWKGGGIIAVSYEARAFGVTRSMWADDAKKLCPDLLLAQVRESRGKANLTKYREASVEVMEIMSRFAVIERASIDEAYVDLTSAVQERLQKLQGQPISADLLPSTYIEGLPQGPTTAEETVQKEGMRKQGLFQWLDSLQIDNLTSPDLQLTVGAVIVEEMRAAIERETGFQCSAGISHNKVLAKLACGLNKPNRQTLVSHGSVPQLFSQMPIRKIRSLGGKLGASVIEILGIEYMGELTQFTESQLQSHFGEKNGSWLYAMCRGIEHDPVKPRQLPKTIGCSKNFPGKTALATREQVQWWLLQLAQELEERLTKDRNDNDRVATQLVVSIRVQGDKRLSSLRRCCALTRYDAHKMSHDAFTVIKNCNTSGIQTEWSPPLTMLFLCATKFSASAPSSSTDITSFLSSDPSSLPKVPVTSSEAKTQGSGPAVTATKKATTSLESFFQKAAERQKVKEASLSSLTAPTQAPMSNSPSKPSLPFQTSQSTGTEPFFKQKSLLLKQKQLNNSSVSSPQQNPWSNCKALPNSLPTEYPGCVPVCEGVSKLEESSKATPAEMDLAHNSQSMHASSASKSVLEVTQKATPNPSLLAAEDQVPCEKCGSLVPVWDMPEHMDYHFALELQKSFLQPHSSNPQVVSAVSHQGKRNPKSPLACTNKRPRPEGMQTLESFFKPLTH
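Pol eta at 10 nM preincubated with compounds 15 min at room temperature; reaction started with fluorescent substrate (50 nM final) and read kinetically at 0 and 10 min.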
POLK inh: blocks human DNA polymerase kappa activity; AID 588579; 400,000 tested, 0.53% active; Potency, µM (doses to about 107 µM), inactives show at the highest dose activity, negative = inhibition, actives largely listed as inhibitors; purified Pol kappa, fluorescent DNA synthesis assay, 10 min; further: potency means the concentration at half of the fitted maximal effect; on the % scale 0 is the no-effect control and ±100 the full control effect
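Kinetic fluorescence readout at 0 and 10 min followed reaction start with substrate at 50 nM final. Beforehand, enzyme (10 nM Pol kappa) stood 15 min with compound at room temperature; buffer-only wells were negative controls.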
PI5P4Ka inh: inhibitors of human PI5P4K alpha. P48426. max response, %. AID 652105. 330,000 tested, 1.2% active. PI5P4Kalpha enzyme, ADP-Glo luminescence, 60 min; hits give low values; active means max response of -50% or lower; inconclusive means between -30% and -50%; inactive means -30% or higher; further: value at the top dose of about 77 µM; on the % scale 0 is the no-effect control and ±100 the full control effect
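ADP-Glo luminescence end-point after a 60 min room-temperature kinase reaction. PI5P4Kalpha and substrate in HEPES pH 7.4 buffer with EGTA, 0.1% CHAPS and 5% DMSO; ATP at 5 microM final.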
POLB inh: inhibitors of human DNA polymerase beta | AID 485314 | Potency, µM (highest dose often 114 µM), without a hit: top-dose activity change, negative = inhibition, actives largely listed as inhibitors | P06746 | 340,000 tested, 1.3% active | Pol beta primer extension/strand displacement, fluorescence kinetic; further: potency means the concentration at half of the fitted maximal effect; on the % scale 0 is the no-effect control and ±100 the full control effect
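Pol beta (10 nM) was preincubated with compound for 15 min at room temperature. The reaction was then started with 50 nM substrate and read immediately and after a further 10 min at room temperature.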
WRN helicase inh-2: confirmation of human WRN helicase inhibitors | shares compounds with WRN helicase inh-1 | WRN helicase DNA unwinding, fluorescence kinetic | Potency, µM (titrated, usually from 57.1 µM), inactives show top-dose activity, negative = inhibition, hits mostly inhibitors | 610 tested, 63% active; further: potency means the concentration at half of the fitted maximal effect; nearly all actives have a fitted effect of over 65% in size
TO displacement: binds DNA, flagged in WRN inhibitor counterscreen; Potency, µM (titrated, usually from 57.1 µM), for the others: top-dose activity change, negative = inhibition, most hits filed as inhibitors; 610 tested, 10% active; shares compounds with WRN helicase inh-1; thiazole orange DNA binding displacement, fluorescence;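 further: drop in dye fluorescence marks compound binding to DNA; potency means the concentration at half of the fitted maximal effect; on the % scale 0 is the no-effect control and ±100 the full control effect; nearly all actives have a fitted effect of over 60% in size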
BLM helicase inh: BLM helicase inhibition, WRN selectivity check; Recombinant BLM helicase DNA unwinding, red fluorescence; shares compounds with WRN helicase inh-1; Potency, µM (series often up to 57.1 µM), inactives show at the highest dose activity change, negative = inhibition, actives largely listed as inhibitors; AID 720503; 610 tested, 60% active; further: potency means the concentration at half of the fitted maximal effect; nearly all actives have a fitted effect of over 60% in size
* = called active by the depositor; [ ] = another dose, or the depositor's remark. Unless noted, the call rests on the fitted dose curve; in most records, active means well fitted curve in the direction sought with a large enough effect; inconclusive means small, poorly fitted or top-dose-only effect, or another doubt; inactive means no such curve, though single readings can be large; an effect the other way counts as inactive or inconclusive.

For COC1C(C)OC(OC2CC(C)(O)Cc3cc4c(c(O)c32)C(=O)c2c(O)cc3c(c2C4=O)OC2OC3(C)C(O)C(N(C)C)C2O)C(OC)C1(C)OC (configuration not stated) the results were WRN helicase inh-1 15.8µM*, Pol iota inh inconclusive, Pol eta inh inconclusive, POLK inh 25.1µM*, PI5P4Ka inh 0.0, WRN helicase inh-2 2.15µM*, TO displacement 445.6% and BLM helicase inh inconclusive.
For Cc1c(C(=O)c2cccc3ccccc23)c2cccc3c2n1[C@@H](CN1CCOCC1)CO3 the results were POLK inh -9.8%[60.1 µM].
O=C1NC(=O)C(=Cc2c(Cl)cccc2Cl)C(=O)N1 was read as WRN helicase inh-1 35.5µM*, Pol iota inh -1.4%, Pol eta inh -3.2%, POLK inh -21.1%, PI5P4Ka inh inconclusive, WRN helicase inh-2 -0.4%, TO displacement -3.1% and BLM helicase inh -4.4%.
CCCCn1c(O)c(C=NCCCn2ccnc2)c(=O)[nH]c1=O was read as WRN helicase inh-1 -3.8%, Pol iota inh 1.3%, Pol eta inh -1.1%, POLK inh -12.2%, PI5P4Ka inh -6.8 and POLB inh 5.7%.
For O=C(c1ccccc1NS(=O)(=O)c1ccc(Br)cc1)N1CCOCC1 the results were WRN helicase inh-1 inconclusive, Pol iota inh 2.8%, Pol eta inh -10.4%, POLK inh -3.0%, PI5P4Ka inh 1.3 and POLB inh -9.7%.
For CCC(C)N1C(=O)/C(=C\c2cnc(N(C)C)nc2)C(=O)NC1=S (configuration not stated) the results were WRN helicase inh-1 50.1µM*, Pol iota inh inconclusive, Pol eta inh -6.5%, POLK inh 1.8%, PI5P4Ka inh -57.4*, POLB inh 15.1%, WRN helicase inh-2 -5.5%, TO displacement 7.4% and BLM helicase inh -17.7%.
`CCCOC(=O)Nc1ccc([As](=O)(O)O)cc1NC(=O)OCCC` gave WRN helicase inh-1 6.2%, Pol iota inh 17.2%, Pol eta inh 5.3%, POLK inh -13.0%, PI5P4Ka inh -1.3 and POLB inh 0.1%.
`COc1cc(OC)c(OC)cc1/C=C1/C(=O)NC(=O)N(Cc2ccccc2)C1=O` gave WRN helicase inh-1 79.4µM*, Pol iota inh inconclusive, Pol eta inh 13.1%, POLK inh -21.1%, PI5P4Ka inh inconclusive, POLB inh -19.1%, WRN helicase inh-2 inconclusive, TO displacement -7.3% and BLM helicase inh inconclusive.
Cn1c(O)c(C=Nc2ccc(Br)cc2)c(=O)n(C)c1=O was read as WRN helicase inh-1 -19.8%, Pol iota inh 107.8%, Pol eta inh -1.5%, POLK inh -12.3%, PI5P4Ka inh -2.0 and POLB inh 35.7%.
Screening CN(C)CC(C(=O)Cc1ccccc1)c1ccccc1 (configuration not stated) returned WRN helicase inh-1 44.7µM*, Pol iota inh inconclusive, Pol eta inh -13.5%, POLK inh -6.3%, PI5P4Ka inh 1.8, WRN helicase inh-2 0.304µM*, TO displacement 2.5% and BLM helicase inh inconclusive.
